# High-throughput results (PubChem)
# FLuc counter – inhibits or activates purified firefly luciferase, miR-21 counter-screen; P08659; purified FLuc, Km substrates, luminescence inhibition; Potency, µM (series often up to 57.5 µM), for the others: at the highest dose activity change, negative = inhibition, actives largely listed as inhibitors; 360,000 tested, 6.9% active; AID 588342;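 note: plate controls were vehicle for no effect and reference inhibitor for full effect; nearly all actives have a fitted effect of over 55% in size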
# Target sequence (P08659 whole entry, looked up): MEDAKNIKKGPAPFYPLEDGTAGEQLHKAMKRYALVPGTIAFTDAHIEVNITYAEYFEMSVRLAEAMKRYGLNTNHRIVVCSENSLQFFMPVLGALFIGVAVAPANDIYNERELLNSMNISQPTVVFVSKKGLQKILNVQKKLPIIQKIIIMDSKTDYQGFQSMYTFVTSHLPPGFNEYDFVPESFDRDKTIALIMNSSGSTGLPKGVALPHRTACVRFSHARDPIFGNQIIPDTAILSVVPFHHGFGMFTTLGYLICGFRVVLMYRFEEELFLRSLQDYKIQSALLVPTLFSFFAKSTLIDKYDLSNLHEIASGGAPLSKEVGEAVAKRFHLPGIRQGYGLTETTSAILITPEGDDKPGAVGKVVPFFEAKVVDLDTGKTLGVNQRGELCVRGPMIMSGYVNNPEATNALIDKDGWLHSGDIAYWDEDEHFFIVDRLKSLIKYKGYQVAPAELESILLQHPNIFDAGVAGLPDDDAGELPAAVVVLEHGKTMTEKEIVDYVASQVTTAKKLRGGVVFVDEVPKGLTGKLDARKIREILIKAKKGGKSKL
#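 Purified P. pyralis luciferase (10nM final) with 10uM D-luciferin and 10uM ATP (Km levels) in 50mM Tris acetate pH 7.5, 10mM Mg acetate, 0.01% Tween-20, 0.05% BSA; qHTS 6-point titration, ~60 µM downward; luminescence read.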
# Rab9 prom act – activators of Rab9 promoter | Huh7 Rab9 promoter-luciferase reporter, luminescence, 24 h | Potency, µM (titrated, usually from 9.22 µM), inactives show at the top dose activation, negative = inhibition, usual class: activators | 320,000 tested, 2.8% active; note: % of control where 0% means no effect; nearly all actives have a fitted effect of over 60% in size
#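 Steps: seed 1500 Huh7 Rab9-luc cells per well, rest 2 h at 37 °C; add compound in DMSO; incubate 24 h; add luciferase reagent, 10 min ambient; read luminescence.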
# SMN2 splice up – enhancers of SMN2 splice variant expression | HEK293 SMN2-luciferase splicing reporter, luminescence, 30-36 h | Potency, µM (titrated, usually from 46.1 µM), inactives show at the top dose activity change, positive = activation, actives largely listed as activators | 210,000 tested, 2.8% active | AID 1458; note: % of control where 0% means no effect; nearly all actives have a fitted effect of over 55% in size
#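 qHTS luciferase splicing reporter: luminescence rises when SMN2 exon 7 is included in transfected HEK293 cells. Compound exposure lasted 30-36 h at 37C, with 4.5 mM final sodium butyrate as control, followed by a ONE-Glo read.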
# ELG1 DNA repair – inhibitors of ELG1-dependent DNA repair in HEK293T cells. HEK293T ELG1-luciferase reporter, luminescence, 16 h; DNA damage induced by 5-fluorouridine. 330,000 tested, 2.3% active. Potency, µM (doses to about 46.1 µM), for the others: at the top dose activity change, negative = inhibition, most hits filed as inhibitors. AID 504467; note: % is set by controls: 0 for no effect and ±100 for the full control effect; nearly all actives have a fitted effect of over 55% in size
#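 In this reporter screen, reduction of luminescence relative to DMSO vehicle indicated activity. Compounds and 5-fluorouridine were added together to 2,000 cells per well, incubated for 16 hr at 37 °C, then developed with ONE-Glo.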
# NPC1 promoter act – activators of NPC1 promoter. Huh7 NPC1 promoter luciferase reporter, 24 h. Potency, µM (highest dose often 9.22 µM), for the others: at the highest dose activation, usual class: activators. 320,000 tested, 2.4% active. AID 485313; note: % of control where 0% means no effect; nearly all actives have a fitted effect of over 60% in size
#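 Readout is luciferase luminescence, reflecting NPC1 promoter activation in stably transfected Huh7 cells after 24 h compound exposure at 37 °C in reduced-serum medium with 10% FBS.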
# ELG1 genotox – genotoxicity induction in ELG1-luciferase HEK293T cells | HEK293T ELG1-luciferase reporter, luminescence, 16 h | Potency, µM (highest dose often 46 µM), inactives show top-dose activity change, positive = activation, usual class: activators | 330,000 tested, 1.3% active; note: % of control where 0% means no effect; nearly all actives have a fitted effect of over 60% in size
#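 Genotoxicity was scored as increased ELG1-luciferase reporter signal, measured by ONE-Glo luminescence (30 min, room temperature). Compound or vehicle exposure of the HEK293T reporter cells lasted 16 hr at 37°C.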
# * = called active by the depositor; u = inconclusive; x = no result given; [ ] = dose if it differs, or a comment. A selection: hits, their analogues and other compounds. The true share with any hit is near 9.4%. Calls come from the whole dose curve; as a rule, active = well fitted curve in the direction sought with a large enough effect; inconclusive = small, poorly fitted or top-dose-only effect, or another doubt; inactive = no such curve, though single readings can be large; an effect the other way counts as inactive or inconclusive. Potency is the fitted concentration of half-maximal effect.
SMILES,FLuc counter,Rab9 prom act,SMN2 splice up,ELG1 DNA repair,NPC1 promoter act,ELG1 genotox
CC(=O)c1c(C)nc2ccc(Br)cc2c1C(=O)O,5%,-2%,-24%,9%,1%,-2%
Cn1ccnc1SCC(=O)Nc1cccc(Br)c1,-16%,x,-1%,x,x,x
O=S(=O)(c1cccc(-c2nc3n(n2)Cc2ccccc2-3)c1)N1CCCCC1,u,-2%,-16%,4%,0%,-10%
CSc1ccc(CNc2ccc(C)c(C)c2)cc1,15µM*,u,8%,u,u,u
O=C(/C=C/c1ccco1)NC(=S)Nc1ccccc1,27µM*,u,x,u,28%,10%
O=[N+]([O-])c1ccc(-c2nc(-c3cccs3)c(-c3cccs3)[nH]2)cc1,-12%,-10%,-17%,21µM*,-9%,-12%
O=S(=O)(Nc1cc(Sc2ncn[nH]2)c(O)c2ccccc12)c1ccccc1,11µM*,1%,-113%,23µM*,3%,-13%
COc1cccc(C(=O)NC(=S)Nc2ccc(N(C)C)cc2)c1,12µM*,3.5µM*,11µM*,u,u,u
Cc1occc1C(=O)NNC(=O)c1cccc(F)c1,-2%,8%,12%,u,0%,3%
CCOC(=O)Cc1csc(NC(=O)Nc2cccc(OC)c2)n1,15µM*,-1%,x,-20%,13%,-2%
Cc1nc(C)c(-c2csc(Nc3ccc(O)c(C(=O)O)c3)n2)s1,9.5µM*,23%,x,12%,8%,-4%
O=C(Nc1ccccc1C(=O)N/N=C/c1ccc(F)cc1)c1ccccc1Br,6µM*,7%,-5%,-12%,7%,-1%
CCN1CCN(c2nnc(-n3cccc3C(=O)NCc3ccccc3OC)s2)CC1,-4%,x,x,x,x,x
Cc1ccc(C(=O)C(C)OC(=O)c2ccccc2[N+](=O)[O-])cc1 (stereo not given),1.1µM*,1.6µM*,13µM*,u,0.89µM*,7.3µM*
CCn1c(C)nc2cc(C(=O)NNC(=S)Nc3ccc(C)cc3)ccc21,u,-10%,x,18%,-3%,9%
COCCOC(=O)c1[nH]c2c(c1C)C(=O)CC(c1cc(OC)ccc1OC)C2 (stereo not given),-2%,-5%,-11%,-11%,-9%,9%
O=C(c1cnccn1)N1CCC2(CC1)CCN(c1cccc(-c3ccccc3)c1)CC2,x,x,-48%,x,x,x
O=[N+]([O-])c1ccc(Cl)c(CNc2ncnc3c2ncn3[C@@H]2CCCCO2)c1,x,x,-7%[9.22 µM],x,x,x
Cc1cc(C(=O)CSc2ccc(Cl)cc2)cc(C)c1OC(=S)N(C)C,9.5µM*,u,-9%,u,2.8µM*,u
O=C(CCNc1ccc(F)cc1)c1cc2ccccc2o1,-5%,0%,1%,0%,-5%,8%
O=C(Nc1nnc(C2CC2)s1)c1ccc(S(=O)(=O)c2ccccc2)cc1,2%,-3%,-14%,9%,1%,0%
CCOc1ccc(S(=O)(=O)N(CC(=O)NCCSc2ccccc2)c2ccccc2)cc1,-5%,x,-7%,x,x,x
CCCCc1cc2c(cn1)=C(OC(=O)c1ccco1)C(C)(OC(=O)CC)C(=O)C=2 (stereo not given),x,x,4%[9.22 µM],x,x,x
COc1ccc(/C=N/Nc2cc(C)nc(-n3nc(C)cc3C)n2)c(OC)c1,17µM*,-12%,-102%,-1%,0%,u
NC(=O)CSc1nc2ccc([N+](=O)[O-])cc2[nH]1,-7%,-6%,-6%,-3%,0%,6%
SMILES,FLuc counter,Rab9 prom act,SMN2 splice up,ELG1 DNA repair,NPC1 promoter act,ELG1 genotox
COc1ccc(C2CC(=O)c3c([nH]c(C(=O)OC4CCCCCC4)c3C)C2)cc1OC (stereo not given),5%,x,-19%,x,x,x
Cn1nccc1C(=O)Nc1sc2c(c1C#N)CCCC2,u,6%,x,20%,12%,11%
O=c1cc(COc2ccc(Cl)c(Cl)c2)nc2sccn12,-4%,3.2µM*,x,u,u,13%
CNc1ncnc2ccc(-c3c(C)noc3C)cc12,3%,-1%,x,x,-1%,x
CCCOc1ccc(C2C(=O)N(C3CCC(C)CC3)CC(=O)N2Cc2cccc(OC)c2)cc1OC (stereo not given),-2%,x,x,x,x,x
COc1cc(OC)cc(-c2cc3nc(C)c(CCC(=O)NCc4ccccc4)c(C)n3n2)c1,u,-15%,-7%,21µM*,-23%,-7%
CCCCCCSc1ccc(-c2nc3ccc(C)cn3c2NCc2ccccc2)cc1OC,-2%,1%,x,u,-2%,-3%
O=C(Nc1ccc2nc(-c3ccco3)[nH]c2c1)c1ccco1,7.6µM*,u,24%,u,u,16µM*
COc1ccc(OC)c(NC(=O)CSc2nc3ccccc3c(=O)n2CCNC(C)=O)c1,-1%,-2%,-5%,4%,-2%,0%
CCN1C(=S)SC(=O)C1=C1C=C(C)N(CCOC)C(C)=C1,2.4µM*,0.79µM*,u,u,0.4µM*,1.6µM*
COc1ccc(C(=O)Nn2c(SCC(=O)c3ccccc3)nc3ccccc3c2=O)cc1,6.7µM*,0.56µM*,-45%,u,1.4µM*,u
O=C(O)CNC(=O)c1ccccc1O,x,x,-13%[9.22 µM],x,x,x
COc1ccc(CCn2c(O)cc3nn(-c4nc5ccccc5s4)c(=O)c-3c2C)cc1,9.5µM*,u,x,u,2.8µM*,14%
Cc1cccc(NC(=S)N=Nc2c(O)n(CN3CCOCC3)c3ccccc23)c1C,8%,-9%,-64%,u,1%,7%
Cc1ccc(-n2[nH]c(C)c(C=Nc3ccc(S(=O)(=O)Nc4nccs4)cc3)c2=O)cc1C,19µM*,0%,28%,u,-1%,9%
CCC(=O)Nc1ccc2c(c1)C(=O)N(C)C2=O,1%,18%,2%,15%,-3%,-7%
O=c1oc2ccccc2nc1/C=C(O)/C=C\c1ccccc1,-17%,0%,5%,33%,10%,-6%
O=[N+]([O-])c1ccc(/C=N/Nc2nc(N3CCCCCC3)nc(N3CCCCCC3)n2)o1,-1%,-5%,-34%,23µM*,-2%,-10%
CCOC(=O)c1c(C)[nH]c(CCC(=O)Nc2c(Cl)cc(OC)cc2OC)c1C,-12%,x,x,x,x,x
Cc1ccc(C)c(NC(=O)C2CCCN2S(=O)(=O)c2ccc3c(c2)CCCC(=O)N3)c1 (stereo not given),-6%,x,x,x,x,x
O=C(NC1CCCCC1)c1cc2nc3c(c(C(F)(F)F)n2n1)CCCC3,24µM*,3.5µM*,35µM*,u,u,u
Cc1cccc(NC(=O)c2ccc3c(c2)OCCO3)c1C,15µM*,3.2µM*,x,u,-45%,u
COc1cccc2c1cc1c(=O)n(CC(=O)N3CCN(c4cccc(C(F)(F)F)c4)CC3)nc(C)n12,-5%,x,0%,x,x,x
O=c1cc(CSc2ccccc2)[nH]c2ccccc12,-3%,-1%,x,12µM*,1%,-9%
